Source: PubChem BioAssay
A selection: hits, their analogues and other compounds. The true share with any hit is near 21%.
Pf growth 96h = Primary qHTS for delayed death inhibitors of the malarial parasite plastid, 96 hour incubation. P. falciparum luciferase reporter growth, 96 h. Potency, µM (series often up to 28.7 µM), without a hit: at the highest dose activity change, negative = inhibition, actives largely listed as inhibitors. hit rate 6.9% among 320,000. AID 504834, 2011; also: potency is read from the fitted curve at half-maximal effect; % is scaled to controls: 0 for no effect and ±100 for the full control effect
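Delayed-death screen, second-generation endpoint: infected erythrocytes, 2% hematocrit, 0.05% parasitemia final; 96 hours at 37 C, 5% CO2; luciferase detection reagent; luminescence decrease equals reduced growth.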
Shiga toxin inh = A qHTS for Small Molecule Inhibitors of Shiga Toxin; Vero cells, Shiga toxin protein synthesis inhibition reporter; inhibition, % at 38.7 µM; hit rate 9.2% among 290,000; in the data active = inhibition mostly above about 28%, no sharp cut-off; inactive = mostly below about 43%; also: 0% is about no effect
Pf growth 48h = Primary qHTS for delayed death inhibitors of the malarial parasite plastid, 48 hour incubation. P. falciparum luciferase growth in erythrocytes, 48 h. Potency, µM (series often up to 28.7 µM), for the others: at the highest dose activity change, negative = inhibition, usual class: inhibitors. hit rate 5.9% among 310,000. AID 504832, 2011; also: potency is read from the fitted curve at half-maximal effect; % is scaled to controls: 0 for no effect and ±100 for the full control effect
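A one-generation exposure of luciferase-tagged malaria parasites in RPMI 1640/Albumax erythrocyte culture, 37 C and 5% CO2. Inhibition is inferred from decreased luminescence after adding detection reagent.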
NS1 inh = qHTS Assay for Inhibitors of Influenza NS1 Protein Function. Potency, µM (titrated, usually from 46.1 µM), for inactives: top-dose activity, positive = more growth. hit rate 0.4% among 270,000; calls by dose curve; also: potency is read from the fitted curve at half-maximal effect; actives are rising curves; nearly all actives have a fitted effect of over 50% in size
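Compounds were scored for reversing the slow growth caused by influenza A NS1 in S. cerevisiae, measured by optical density at 600 nm. Assay medium contained 2% galactose at pH 6.0; NS1-free yeast of the same strain were the positive control.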
SARS PLP yeast = qHTS of Yeast-based Assay for SARS-CoV PLP. S. cerevisiae expressing SARS-CoV PLpro, growth rescue. Potency, µM (titrated, usually from 32.9 µM), for inactives: at the highest dose activity, positive = growth rescue, usual class: activators. hit rate 0.19% among 330,000. AID 485353, 2010; calls by dose curve; also: potency is read from the fitted curve at half-maximal effect; 0% is about no effect; nearly all actives have a fitted effect of over 55% in size
Cycloheximide cs = Cycloheximide Counterscreen for Small Molecule Inhibitors of Shiga Toxin; cell reporter, cycloheximide protein synthesis inhibition counterscreen; max response, %; hit rate 12% among 300,000; AID 2314, 2010; in the data active = max response mostly above about 13%, no sharp cut-off; inactive = mostly below about 14%; also: read at 38.3 µM for the half of the compounds with a filed dose; 0% is about no effect
* hit, by the source's call; ? = inconclusive; · = no result given. Unless noted, calls follow the shape of the dose curve; as a rule, active = well fitted inhibition curve with a large enough effect; inconclusive = small, poorly fitted or top-dose-only effect, or another doubt; inactive = no such curve, though single readings can be large or run the other way.

SMILES	Pf growth 96h	Shiga toxin inh	Pf growth 48h	NS1 inh	SARS PLP yeast	Cycloheximide cs
Nc1ccccc1C(=O)N1CCc2ccccc21	?	68.8*	28.7%	-9.6%	1.6%	25.9*
COc1cccc2c1OCC/C2=N\NC(=O)C(C)Oc1ccc([N+](=O)[O-])cc1 (stereo not drawn)	-2.7%	-11.5	0.5%	-4.2%	0.3%	1.8
CCOc1ccccc1N1CCN(C(=O)c2cn(CC3CCCCC3)nn2)CC1	?	142.1*	10.6%	-26.1%	-8.6%	37.4*
Cc1ccccc1OCC(=O)Nc1ccc2oc(=O)ccc2c1	116.4%	54.1	32.0%	·	-2.2%	33.2*
COc1ccc(-c2c(C#Cc3ccsc3)c3ccccc3n2C)cc1	3.29µM*	38.6*	?	?	-13.8%	23.0*
COC(=O)C1C(O)CCC2CN3CCc4c([nH]c5ccccc45)C3CC21 (stereo not drawn)	24.0%	21.7	6.5%	?	-0.1%	-7.1
O=C(NC(Cc1ccccc1)c1nc2ccccc2[nH]1)C1CC(=O)N(c2ccc3c(c2)OCCO3)C1 (stereo not drawn)	2.94µM*	22.7	0.0%	-10.0%	-4.2%	12.6
O=C(COc1ccc(F)cc1)Nc1cc(S(=O)(=O)N2CCCCC2)ccc1N1CCCCC1	7.38µM*	·	3.7µM*	·	-1.7%	·
FC(F)(F)c1ccc2c(c1)N(CCCN1CCN(CCCl)CC1)c1ccccc1S2	·	25.6	9.28µM*	9.0%	-1.4%	-3.2
CC(C)n1c(O)c(N=NC(=O)CNC(=O)Cc2ccc(Cl)cc2)c2ccccc21	-18.1%	-9.9	-10.3%	3.9%	-19.0%	-3.2
O=C(Nc1nnc(C2CCCCC2)s1)C1CC(=O)N(c2ccccc2)C1 (stereo not drawn)	-0.8%	12.6	-3.9%	3.7%	0.0%	-3.3
CSc1ccccc1NC(=O)CCn1c(=O)oc2ccccc21	7.1%	-10.9	0.0%	3.3%	-0.1%	-3.3
COc1ccc(S(=O)(=O)N2CCC(C(=O)NC(c3nc4ccccc4[nH]3)C(C)C)CC2)cc1 (stereo not drawn)	?	·	10.4µM*	·	-3.2%	·
O=C(OCC(=O)N1CCc2ccccc21)c1cccnc1	·	45.1*	-9.9%	-4.9%	-8.8%	33.1*
COc1cc(/C=N/NC(=O)CC#N)cc(Br)c1O	22.9%	-18.0	10.1%	15.5%	2.0%	-1.0
Cc1ccc(-n2sc3ccccc3c2=O)cc1S(=O)(=O)N1CCCCC1	4.15µM*	15.3	2.62µM*	-27.0%	-28.0%	11.9*
CC(=O)Nc1cccc(C(=O)/C=C/c2ccc(Br)cc2)c1	26.4%	-1.1	?	-7.3%	-40.9%	-5.3
O=C(C1CC1)N(CCc1ccccc1)Cc1nc2ccccc2c(=O)[nH]1	14.7µM*	-15.3	-25.2%	0.6%	-1.6%	6.2
O=C(Cn1c(=O)oc2cc(S(=O)(=O)N3CCCCC3)ccc21)N1CCCCC1	?	-3.5	-3.2%	12.6%	0.4%	-3.0
O=C(CN1C(=O)c2ccccc2S1(=O)=O)Nc1ncc(Cl)cc1Cl	·	·	·	·	-4.6%	·
COc1cc(/C=N/OCC(=O)NC2CCCCC2)ccc1OCc1ccccc1	?	152.2*	15.9%	6.3%	3.9%	54.6*
COc1ccc(CNC(=O)CN(C(=O)CCC(=O)Nc2ccccn2)c2ccc(C)cc2)cc1	5.3%	-6.1	-10.3%	6.9%	4.4%	-2.8
N#Cc1ccc(OCC(=O)OCC(=O)NC2CC2)cc1	·	·	·	·	-5.7%	·
C=C1CCC2[C@](C)(CO)C(O)CC[C@]2(C)C1C/C=C1/C(=O)OCC1O (stereo partly drawn)	15.1µM*	·	?	·	·	·
COc1ccc(-n2ncc3c2CC(C)(C)CC3NC(=O)C2CCN(C(C)=O)CC2)cc1 (stereo not drawn)	12.2%	22.9*	-4.8%	-1.7%	2.4%	19.3*
NS(=O)(=O)c1ccc(CCNC(=O)Cc2ccc(S(=O)(=O)N3CCCC3)s2)cc1	-11.8%	-3.0	-20.7%	0.5%	0.5%	-1.0
COc1ccccc1OCC(=O)OC/C(O)=C(\C#N)c1nc2ccccc2[nH]1	?	10.1	19.6%	?	16.5%	15.6*
COc1ccccc1C(=O)COC(=O)CSC(C)C(=O)Nc1cc(C)on1 (stereo not drawn)	24.3%	·	44.3%	·	1.1%	·
